Values joined by “and” are separate entries in the source; they are usually repeats but may differ in a detail not shown here. Identical values can stand only once. Records with an inconclusive call do not appear. Where a call stands in place of a potency, no number is given. Some structures have more than one record in an assay (separate samples or runs), and their calls can disagree. Active and inactive are the calls of the source. Calls come from the whole dose curve.
assay: Primary qHTS to identify inhibitors of SARS-CoV-2 cell entry (AID 1645846); conditions: SARS-CoV-2 pseudovirus cell entry assay, luminescence; activity change, negative = inhibition: at 57.1 µM (top of the series) unless noted; series mostly up to 57.1 µM; note: nearly all actives have a fitted effect of over 45% in size
Description: Assay Provider: Wei Zheng, Ph.D.
National Center for Advancing Translational Sciences, National Institute of Health, Rockville, MD.
SARS-CoV-2 spike protein, within the viral envelope, mediates viral attachment and infection of host cells. The SARS-CoV-2 spike protein specifically binds to the host receptor ACE2 (Angiotensin-converting enzyme 2). This interaction promotes endocytosis of the viral particle, additional events lead to viral-host cell membrane fusion and release of the viral contents, allowing viral replication.
While SARS-CoV-2 requires BSL-3 facilities for live virus work, pseudotyped partices (PP) that incorporate SARS-CoV-2 spike proteins without replication elements could facilitate studies on viral entry mechanisms in a BSL-2 setting. This PP cell entry assay could also enable screening of small molecule compound libraries in BSL-2 setting to identify inhibitors of SARS-CoV-2 cell entry.
PROTOCOL TABLE (format as described by Inglese J, Shamu CE and Guy RK. 2007)
SEQUENCE No. (e.g., 1, 2, 3, etc.); […] (e.g., Cells, Incubation, Reagent, etc.); VALUE and DESCRIPTION.
1. Cells. Seed 1500 HEK293-ACE2 cells (Expi293F with stable expression of human ACE2) in 2 uL/well media (DMEM, 10% FBS, 1x L-glutamine, 1x Pen/Strep, 1 ug/ml puromycin) in white 1536-well assay plates (Greiner #782073).
2. Incubation. Incubate at 37C with 5% CO2 overnight (~16 h).
3. Compounds. Dispense 23 nL/well compounds in DMSO via pin transfer.
4. Incubation. Incubate for 1 hr at 37C 5% CO2.
5. Reagent. Dispense 2 uL/well of SARS-CoV-2-S pseudotyped particles. [a] PPs are produced with murine leukemia virus pseudotyping. [b] SARS-CoV-2-S is Wuhan-Hu-1 sequence (BEI #NR-52420) with C-terminal 19 amino acid truncation.
6. Centrifuge. […]
7. Incubation. Incubate at for 48 hr at 37C 5% CO2
8. Centrifuge. Remove supernatant with gentle centrifugation using a Blue Washer (BlueCat Bio).
9. Reagent. Dispense 4 uL/well of Bright-Glo Luciferase detection reagent (Promega #E2620).
10. Incubation. Incubate for 5 min at room temperature.
11. Detection. Read luminescence signal (Viewlux plate reader, PerkinElmer). Data was normalized with wells containing SARS-CoV-2-S PP as 100%, and wells containing bald PP (no fusion protein) as 0%.
Potency is the fitted concentration of half-maximal effect.

SMILES | activity change, negative = inhibition | Potency
NS(=O)(=O)c1cc(C(=O)NN2C[C@H]3[C@H]4CCC(C4)[C@H]3C2)ccc1Cl | -24.3% | 
CCOC(=O)C1=C[C@@H](OC(CC)CC)[C@H](NC(C)=O)[C@@H](N)C1 | -2% | inactive
CCOC(=O)C1=C(C)NC(C)=C(C(=O)OC)C1c1cccc([N+](=O)[O-])c1 (stereo not given) |  | inactive
NC(=O)c1ccc([N+](=O)[O-])cc1Cl | -5.3% | 
CC(CC(C#N)(c1ccccc1)C(C)C)N(C)C (stereo not given) |  | inactive
COC(=O)c1ccc(O)cc1 |  | inactive
CNNCc1ccc(C(=O)NC(C)C)cc1 | 3.71% | inactive
NC(CO)(CO)CO |  | inactive
Cc1ccc(C(C)C)c(O)c1 | -6.21% | 
NC(=O)NC1N=C([O][Al])NC1=O (stereo not given) | -0.751% | 
CN[C@@H]1[C@@H](O)[C@@H](O[C@@H]2[C@H](O)[C@H](O[C@H]3OC(CN)=CC[C@H]3N)[C@@H](N)C[C@H]2N)OCC1(C)O (stereo not given in full) |  | inactive
CN1C(C(=O)Nc2ccccn2)=C(O)c2ccccc2S1(=O)=O | -89.8% | inactive
Cc1nnc(SCC2=C(C(=O)O)N3C(=O)[C@@H](NC(=O)Cn4cnnn4)[C@H]3SC2)s1 |  | inactive
O=C(O)/C=C(\CC(=O)O)C(=O)O | 0.545% | 
Nc1cc(C(Cl)=C(Cl)Cl)c(S(N)(=O)=O)cc1S(N)(=O)=O | -25% | inactive
C#CC(O)(C=CCl)CC (stereo not given) | -20.1% | 
Cc1cnc(NC(=O)C2=C(O)c3ccccc3S(=O)(=O)N2C)s1 | -28.9% | inactive
CN(CC1(C)CCCO1)S(=O)(=O)c1ccc(Cl)c(S(N)(=O)=O)c1 (stereo not given) | -32.6% | 

SMILES | activity change, negative = inhibition | Potency
Nc1ccc(S(=O)(=O)NC(=O)c2ccccc2)cc1 |  | inactive
NS(=O)(=O)c1ccc(Cl)c(S(N)(=O)=O)c1 |  | inactive
CCOc1ccc(NS(=O)(=O)c2ccc(N)cc2)nn1 | -12.4% | 
CC(=O)Nc1ccc(CC(=O)O)cc1 |  | inactive
CC(=O)N=c1sc(S(N)(=O)=O)nn1C | -31.8% | 
CNC(=O)c1c(I)c(NC(C)=O)c(I)c(C(=O)O)c1I |  | inactive
Cc1ccc(C(C)C)cc2c(C)ccc1-2 |  | inactive
C=CCN1CCc2nc(N)sc2CC1 |  | inactive
NCc1ccc(S(N)(=O)=O)cc1 |  | inactive
O=C1CC[C@H](C(=O)N2CCCCC2)N1 | 2.86% | 
CC1(C)O[C@@H]2C[C@H]3[C@@H]4CCC5=CC(=O)C=C[C@]5(C)[C@@]4(F)[C@@H](O)C[C@]3(C)[C@]2(C(=O)CO)O1 |  | inactive
CN(C)CCOC(=O)COc1ccc(Cl)cc1 |  | inactive
CCN[C@H]1CN(CCCOC)S(=O)(=O)c2sc(S(N)(=O)=O)cc21 | -6.75% | 
Oc1ccc(OCc2ccccc2)cc1 |  | inactive and 3.16 µM (active)
Nc1nc(/C(=C/CC(=O)O)C(=O)N[C@@H]2C(=O)N3C(C(=O)O)=CCS[C@H]23)cs1 | -21.3% | 
NCC[C@H](O)C(=O)N[C@@H]1C[C@H](N)[C@@H](O[C@H]2O[C@H](CN)[C@@H](O)[C@H](O)[C@@H]2O)[C@H](O)[C@@H]1O[C@H]1O[C@H](CO)[C@@H](O)[C@H](N)[C@@H]1O | -28% [at 0.702 µM] | 
O=C(O)c1cc(N=Nc2ccc(O)c(C(=O)O)c2)ccc1O | -12.7% | 

From PubChem BioAssay (NCATS)
